Measured values: paper PMC7862700, “An all-to-all approach to the identification of sequence-specific readers for epigenetic DNA modifications on cytosine”

What was measured:
Assay in all cases: DAPPL (digital affinity profiling via proximity ligation, sequencing); 10 mM Tris-HCl pH 7.5, 50 mM NaCl, 1 mM DTT, 4% glycerol, room temperature, 30 min; GST-TFs on glutathione beads, 16-mer random dsDNA library, 0.1% formaldehyde crosslink after washing; high values mean tight binding
Details in all cases: protein: recombinant; tags: N-terminal GST; dsDNA, one strand shown
FLI1 = biological target: T1, FLI1 (Homo sapiens, UniProt Q01543 1-452)
T1 sequence: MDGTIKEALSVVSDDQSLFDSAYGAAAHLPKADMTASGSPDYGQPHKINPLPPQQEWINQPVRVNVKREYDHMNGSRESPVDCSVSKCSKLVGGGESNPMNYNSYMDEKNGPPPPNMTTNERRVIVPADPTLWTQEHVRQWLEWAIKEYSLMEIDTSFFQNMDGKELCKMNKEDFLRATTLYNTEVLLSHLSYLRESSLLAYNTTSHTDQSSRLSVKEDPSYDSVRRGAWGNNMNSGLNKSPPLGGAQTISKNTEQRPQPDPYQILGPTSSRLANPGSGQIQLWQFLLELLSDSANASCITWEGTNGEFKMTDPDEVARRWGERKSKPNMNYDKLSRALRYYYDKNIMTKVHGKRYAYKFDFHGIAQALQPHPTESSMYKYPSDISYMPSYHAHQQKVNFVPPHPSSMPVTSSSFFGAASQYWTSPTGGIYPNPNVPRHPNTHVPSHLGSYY
In short: (§1)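 Beads coated with glutathione captured GST-fused human transcription factors that had been expressed in yeast, and the factors were then given DNA barcodes and pooled with a tag-only sample. The pools were incubated with 200 nmole of a random double-stranded 16-mer DNA library in Tris/NaCl/DTT/glycerol buffer for 30 min at room temperature, washed, crosslinked with 0.1% formaldehyde and proximity-ligated with BsaI/T4 ligase at 37 °C for 1 h. PCR amplification and Illumina NextSeq500 sequencing came last. Binding signal is each hexamer's read frequency for a factor divided by its frequency for the tag-only sample.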

ELK1 = biological target: T2, ELK1 (Homo sapiens, UniProt P19419 1-428)
T2 sequence: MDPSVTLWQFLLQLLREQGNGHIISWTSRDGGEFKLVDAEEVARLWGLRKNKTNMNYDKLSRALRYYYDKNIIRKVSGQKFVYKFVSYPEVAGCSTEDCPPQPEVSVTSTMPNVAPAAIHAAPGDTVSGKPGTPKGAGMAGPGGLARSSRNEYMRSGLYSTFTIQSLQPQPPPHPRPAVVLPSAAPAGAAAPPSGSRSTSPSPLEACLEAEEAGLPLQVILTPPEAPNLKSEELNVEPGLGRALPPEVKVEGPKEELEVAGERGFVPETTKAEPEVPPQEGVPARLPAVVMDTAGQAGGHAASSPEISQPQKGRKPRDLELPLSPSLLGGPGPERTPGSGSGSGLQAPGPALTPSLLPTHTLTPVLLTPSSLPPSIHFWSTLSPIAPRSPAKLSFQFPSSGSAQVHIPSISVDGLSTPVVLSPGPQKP
In short: as §1

GABPA = biological target: T3, GABPA (Homo sapiens, UniProt Q06546 1-454)
T3 sequence: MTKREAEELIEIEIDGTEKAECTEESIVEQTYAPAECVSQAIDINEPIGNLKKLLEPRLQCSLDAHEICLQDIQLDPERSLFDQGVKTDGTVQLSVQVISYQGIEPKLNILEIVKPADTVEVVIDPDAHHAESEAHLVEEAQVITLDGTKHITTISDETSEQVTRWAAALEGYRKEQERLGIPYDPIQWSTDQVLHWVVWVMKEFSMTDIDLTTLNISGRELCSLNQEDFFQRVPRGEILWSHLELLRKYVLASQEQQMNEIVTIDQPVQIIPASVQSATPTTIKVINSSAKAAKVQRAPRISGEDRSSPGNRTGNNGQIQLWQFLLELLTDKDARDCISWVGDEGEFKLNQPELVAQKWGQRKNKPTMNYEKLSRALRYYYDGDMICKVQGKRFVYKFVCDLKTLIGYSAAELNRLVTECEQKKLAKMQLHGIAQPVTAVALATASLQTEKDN
In short: as §1

ERG = biological target: T4, ERG (Homo sapiens, UniProt P11308 1-479)
T4 sequence: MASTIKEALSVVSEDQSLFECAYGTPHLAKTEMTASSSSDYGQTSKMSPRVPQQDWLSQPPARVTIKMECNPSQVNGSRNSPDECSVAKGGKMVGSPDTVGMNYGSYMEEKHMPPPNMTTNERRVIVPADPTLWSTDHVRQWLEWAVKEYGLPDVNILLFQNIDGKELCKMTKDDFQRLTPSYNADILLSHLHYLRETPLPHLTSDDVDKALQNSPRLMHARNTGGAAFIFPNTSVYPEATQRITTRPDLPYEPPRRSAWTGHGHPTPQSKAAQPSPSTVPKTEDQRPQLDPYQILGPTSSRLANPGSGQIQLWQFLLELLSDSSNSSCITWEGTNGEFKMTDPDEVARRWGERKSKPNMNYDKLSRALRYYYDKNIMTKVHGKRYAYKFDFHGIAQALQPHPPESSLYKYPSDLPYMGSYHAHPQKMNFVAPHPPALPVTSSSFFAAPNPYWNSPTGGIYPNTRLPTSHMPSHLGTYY
In short: as §1

ELF1 = ELF1 (Homo sapiens, UniProt P32519 1-619)
Chain of ELF1 (P32519 whole entry): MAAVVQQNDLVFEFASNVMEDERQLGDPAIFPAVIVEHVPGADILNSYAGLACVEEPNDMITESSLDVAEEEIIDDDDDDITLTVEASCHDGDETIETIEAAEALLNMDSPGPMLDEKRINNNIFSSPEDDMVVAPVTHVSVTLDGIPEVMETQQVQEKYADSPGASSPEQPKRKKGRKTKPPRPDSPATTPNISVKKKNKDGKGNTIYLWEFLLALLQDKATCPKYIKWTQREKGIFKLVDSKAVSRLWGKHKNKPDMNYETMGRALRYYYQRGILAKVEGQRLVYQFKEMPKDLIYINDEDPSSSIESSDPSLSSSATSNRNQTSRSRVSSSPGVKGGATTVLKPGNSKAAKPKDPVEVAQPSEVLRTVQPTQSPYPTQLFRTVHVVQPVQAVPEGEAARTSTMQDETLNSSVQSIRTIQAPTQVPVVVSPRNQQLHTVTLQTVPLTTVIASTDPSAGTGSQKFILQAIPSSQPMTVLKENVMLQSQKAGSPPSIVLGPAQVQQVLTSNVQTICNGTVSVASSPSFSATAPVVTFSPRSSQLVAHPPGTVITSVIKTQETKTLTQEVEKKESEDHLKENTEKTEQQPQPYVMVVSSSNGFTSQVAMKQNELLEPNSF
In short: as §1

EHF = biological target: T5, EHF (Homo sapiens, UniProt Q9NZC4 1-300)
T5 sequence: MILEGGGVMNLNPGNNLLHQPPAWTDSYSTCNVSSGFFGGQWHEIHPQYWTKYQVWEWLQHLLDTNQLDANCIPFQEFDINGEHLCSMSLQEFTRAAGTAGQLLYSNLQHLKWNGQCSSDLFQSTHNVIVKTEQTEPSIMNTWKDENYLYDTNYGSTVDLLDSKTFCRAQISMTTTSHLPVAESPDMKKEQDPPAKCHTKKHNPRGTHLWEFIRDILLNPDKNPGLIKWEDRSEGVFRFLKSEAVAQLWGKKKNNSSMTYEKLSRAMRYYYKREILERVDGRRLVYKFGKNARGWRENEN
In short: as §1

SPI1 = SPI1 (Homo sapiens, UniProt P17947 1-270)
In short: as §1

SPIB = SPIB (Homo sapiens, UniProt Q01892 1-262)
Chain of SPIB (Q01892 whole entry): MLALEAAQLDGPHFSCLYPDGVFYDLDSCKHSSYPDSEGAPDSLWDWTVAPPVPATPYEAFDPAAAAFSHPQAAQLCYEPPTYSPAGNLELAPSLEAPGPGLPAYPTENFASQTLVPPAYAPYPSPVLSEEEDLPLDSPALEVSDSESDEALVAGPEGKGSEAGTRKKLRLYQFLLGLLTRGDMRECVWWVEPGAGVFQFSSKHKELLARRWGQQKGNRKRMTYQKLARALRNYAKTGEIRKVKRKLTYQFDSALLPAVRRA
In short: as §1

ELK3 = biological target: T6, ELK3 (Homo sapiens, UniProt P41970 1-407)
T6 sequence: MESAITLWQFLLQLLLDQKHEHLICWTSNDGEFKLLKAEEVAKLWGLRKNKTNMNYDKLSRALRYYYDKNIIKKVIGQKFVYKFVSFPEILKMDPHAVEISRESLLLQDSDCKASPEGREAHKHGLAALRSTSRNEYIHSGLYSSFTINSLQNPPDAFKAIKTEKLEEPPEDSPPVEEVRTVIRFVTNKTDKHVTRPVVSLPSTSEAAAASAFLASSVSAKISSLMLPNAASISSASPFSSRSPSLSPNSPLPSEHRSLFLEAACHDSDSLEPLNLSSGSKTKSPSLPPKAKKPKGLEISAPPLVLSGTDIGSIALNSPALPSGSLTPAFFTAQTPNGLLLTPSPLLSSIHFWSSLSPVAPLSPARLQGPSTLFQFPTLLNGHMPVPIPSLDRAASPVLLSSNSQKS
In short: as §1

FEV = biological target: T7, FEV (Homo sapiens, UniProt Q99581 1-238)
T7 sequence: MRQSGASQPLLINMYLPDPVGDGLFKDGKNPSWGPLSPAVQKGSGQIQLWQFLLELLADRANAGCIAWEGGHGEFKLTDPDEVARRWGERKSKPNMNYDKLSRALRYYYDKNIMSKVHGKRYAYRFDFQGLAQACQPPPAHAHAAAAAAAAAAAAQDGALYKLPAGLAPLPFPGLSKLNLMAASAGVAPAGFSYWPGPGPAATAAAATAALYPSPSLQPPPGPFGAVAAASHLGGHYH
In short: as §1

ETV5 = ETV5 (Homo sapiens, UniProt P41161 1-510)
Chain of ETV5 (P41161 whole entry): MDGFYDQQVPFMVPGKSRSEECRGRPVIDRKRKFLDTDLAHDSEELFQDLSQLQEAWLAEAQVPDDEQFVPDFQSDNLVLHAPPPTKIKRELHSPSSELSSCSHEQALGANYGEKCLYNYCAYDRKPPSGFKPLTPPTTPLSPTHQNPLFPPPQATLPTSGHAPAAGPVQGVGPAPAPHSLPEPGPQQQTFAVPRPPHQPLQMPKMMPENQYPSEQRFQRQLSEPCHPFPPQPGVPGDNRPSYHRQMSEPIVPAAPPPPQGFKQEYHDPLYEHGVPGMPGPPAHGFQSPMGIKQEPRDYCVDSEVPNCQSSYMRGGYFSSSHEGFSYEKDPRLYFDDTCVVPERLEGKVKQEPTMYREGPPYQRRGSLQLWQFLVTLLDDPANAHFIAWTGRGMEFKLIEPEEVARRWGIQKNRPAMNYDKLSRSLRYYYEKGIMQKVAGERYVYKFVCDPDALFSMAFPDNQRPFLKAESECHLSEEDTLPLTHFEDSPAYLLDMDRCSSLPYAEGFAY
In short: as §1

SPIC = biological target: T8, SPIC (Homo sapiens, UniProt Q8N5J4 1-248)
T8 sequence: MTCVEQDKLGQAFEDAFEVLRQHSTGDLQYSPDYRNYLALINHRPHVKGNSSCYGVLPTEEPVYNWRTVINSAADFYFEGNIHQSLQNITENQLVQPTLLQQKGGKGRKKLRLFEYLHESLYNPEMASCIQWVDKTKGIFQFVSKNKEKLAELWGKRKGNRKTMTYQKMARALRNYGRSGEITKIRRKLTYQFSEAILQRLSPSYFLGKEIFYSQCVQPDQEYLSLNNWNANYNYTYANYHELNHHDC
In short: as §1

ELF4 = ELF4 (Homo sapiens, UniProt Q99607 1-663)
Chain of ELF4 (Q99607 whole entry): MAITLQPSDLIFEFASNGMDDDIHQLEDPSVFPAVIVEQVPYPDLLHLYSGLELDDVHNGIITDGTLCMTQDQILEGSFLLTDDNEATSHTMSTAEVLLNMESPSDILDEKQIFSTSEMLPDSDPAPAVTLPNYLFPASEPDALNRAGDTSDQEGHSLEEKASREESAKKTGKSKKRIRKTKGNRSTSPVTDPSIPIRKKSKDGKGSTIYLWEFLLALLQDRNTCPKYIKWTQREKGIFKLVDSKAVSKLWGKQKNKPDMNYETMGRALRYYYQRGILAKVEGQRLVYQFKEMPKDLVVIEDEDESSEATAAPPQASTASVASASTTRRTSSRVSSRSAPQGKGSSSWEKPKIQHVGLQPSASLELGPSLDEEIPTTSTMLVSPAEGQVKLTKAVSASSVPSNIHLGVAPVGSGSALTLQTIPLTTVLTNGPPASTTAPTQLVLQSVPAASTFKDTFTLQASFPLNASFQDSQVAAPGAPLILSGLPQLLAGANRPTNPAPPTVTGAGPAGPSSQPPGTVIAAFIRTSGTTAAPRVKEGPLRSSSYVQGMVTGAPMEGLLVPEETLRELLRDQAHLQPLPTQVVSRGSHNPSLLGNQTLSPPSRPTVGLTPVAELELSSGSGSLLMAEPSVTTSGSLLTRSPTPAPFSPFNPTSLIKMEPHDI
In short: as §1

ELK4 = biological target: T9, ELK4 (Homo sapiens, UniProt P28324-2 1-405)
T9 sequence: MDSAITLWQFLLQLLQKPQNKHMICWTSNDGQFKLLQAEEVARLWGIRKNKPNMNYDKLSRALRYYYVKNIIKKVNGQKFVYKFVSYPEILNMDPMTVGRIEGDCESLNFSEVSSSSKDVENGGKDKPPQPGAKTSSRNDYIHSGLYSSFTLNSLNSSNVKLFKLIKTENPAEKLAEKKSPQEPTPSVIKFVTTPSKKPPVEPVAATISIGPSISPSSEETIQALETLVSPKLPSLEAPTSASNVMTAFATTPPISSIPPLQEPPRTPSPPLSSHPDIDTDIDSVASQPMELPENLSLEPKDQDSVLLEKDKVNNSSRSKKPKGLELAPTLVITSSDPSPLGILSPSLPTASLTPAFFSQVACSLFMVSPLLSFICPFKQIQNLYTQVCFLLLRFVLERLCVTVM
In short: as §1

ETV2 = biological target: T10, ETV2 (Homo sapiens, UniProt O00321 1-342)
T10 sequence: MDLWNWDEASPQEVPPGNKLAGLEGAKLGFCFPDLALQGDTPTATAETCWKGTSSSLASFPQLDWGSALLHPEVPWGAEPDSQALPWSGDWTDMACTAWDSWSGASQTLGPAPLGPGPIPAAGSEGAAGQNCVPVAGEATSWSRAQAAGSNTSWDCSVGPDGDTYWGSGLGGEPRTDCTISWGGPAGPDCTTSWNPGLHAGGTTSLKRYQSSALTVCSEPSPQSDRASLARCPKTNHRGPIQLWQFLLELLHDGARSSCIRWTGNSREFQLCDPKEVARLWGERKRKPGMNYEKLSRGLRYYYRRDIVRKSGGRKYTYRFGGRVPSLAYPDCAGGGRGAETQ
In short: as §1

ELF3 = biological target: T11, ELF3 (Homo sapiens, UniProt P78545 1-371)
T11 sequence: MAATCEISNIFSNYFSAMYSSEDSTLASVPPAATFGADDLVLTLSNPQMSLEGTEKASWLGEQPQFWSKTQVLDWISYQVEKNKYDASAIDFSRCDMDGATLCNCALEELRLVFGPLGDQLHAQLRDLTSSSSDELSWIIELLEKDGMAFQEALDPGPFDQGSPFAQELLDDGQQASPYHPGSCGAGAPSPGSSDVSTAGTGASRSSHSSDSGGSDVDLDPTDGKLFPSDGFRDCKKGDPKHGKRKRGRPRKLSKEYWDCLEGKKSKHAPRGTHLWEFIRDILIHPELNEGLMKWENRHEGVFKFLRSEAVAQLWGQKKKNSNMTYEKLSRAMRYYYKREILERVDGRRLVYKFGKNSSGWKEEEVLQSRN
In short: as §1

ETV1 = ETV1 (Homo sapiens, UniProt P50549 1-477)
Chain of ETV1 (P50549 whole entry): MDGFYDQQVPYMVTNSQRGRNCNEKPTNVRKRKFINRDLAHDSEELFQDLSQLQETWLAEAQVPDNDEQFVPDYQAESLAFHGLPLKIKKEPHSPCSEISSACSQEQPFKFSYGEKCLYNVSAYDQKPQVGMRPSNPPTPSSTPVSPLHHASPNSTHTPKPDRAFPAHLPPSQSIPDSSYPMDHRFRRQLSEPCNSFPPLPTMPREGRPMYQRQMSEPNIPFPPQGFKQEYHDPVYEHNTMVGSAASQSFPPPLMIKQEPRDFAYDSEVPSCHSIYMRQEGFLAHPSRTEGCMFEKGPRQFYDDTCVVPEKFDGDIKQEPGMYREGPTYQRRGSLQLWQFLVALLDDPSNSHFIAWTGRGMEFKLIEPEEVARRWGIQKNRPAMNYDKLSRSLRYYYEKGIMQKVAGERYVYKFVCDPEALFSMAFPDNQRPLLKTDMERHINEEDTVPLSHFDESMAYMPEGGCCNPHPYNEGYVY
In short: as §1

Sequence | binding signal (FLI1) | binding signal (ELK1) | binding signal (GABPA) | binding signal (ERG) | binding signal (ELF1) | binding signal (EHF) | binding signal (SPI1) | binding signal (SPIB) | binding signal (ELK3) | binding signal (FEV) | binding signal (ETV5) | binding signal (SPIC) | binding signal (ELF4) | binding signal (ELK4) | binding signal (ETV2) | binding signal (ELF3) | binding signal (ETV1)
ACTACA | 1.32 fold enrichment (6-mer frequency, TF over GST control) | 1.21 fold enrichment (6-mer frequency, TF over GST control) | 1.32 fold enrichment (6-mer frequency, TF over GST control) | 1.16 fold enrichment (6-mer frequency, TF over GST control) | 1.19 fold enrichment (6-mer frequency, TF over GST control) | 1.15 fold enrichment (6-mer frequency, TF over GST control) | 1.13 fold enrichment (6-mer frequency, TF over GST control) | 1.28 fold enrichment (6-mer frequency, TF over GST control) | 1.11 fold enrichment (6-mer frequency, TF over GST control) | 1.17 fold enrichment (6-mer frequency, TF over GST control) | 1.24 fold enrichment (6-mer frequency, TF over GST control) | 1.06 fold enrichment (6-mer frequency, TF over GST control) | 1.16 fold enrichment (6-mer frequency, TF over GST control) | 1.07 fold enrichment (6-mer frequency, TF over GST control) | 1.11 fold enrichment (6-mer frequency, TF over GST control) | 1.04 fold enrichment (6-mer frequency, TF over GST control) | 1.22 fold enrichment (6-mer frequency, TF over GST control)
AACGCC | 1.07 fold enrichment (6-mer frequency, TF over GST control) | 1.1 fold enrichment (6-mer frequency, TF over GST control) | 1.08 fold enrichment (6-mer frequency, TF over GST control) | 1.06 fold enrichment (6-mer frequency, TF over GST control) | 1.09 fold enrichment (6-mer frequency, TF over GST control) | 1.15 fold enrichment (6-mer frequency, TF over GST control) | 1.06 fold enrichment (6-mer frequency, TF over GST control) | 1.11 fold enrichment (6-mer frequency, TF over GST control) |  | 1.11 fold enrichment (6-mer frequency, TF over GST control) | 1.07 fold enrichment (6-mer frequency, TF over GST control) | 1.03 fold enrichment (6-mer frequency, TF over GST control) | 1.15 fold enrichment (6-mer frequency, TF over GST control) | 1.2 fold enrichment (6-mer frequency, TF over GST control) | 1.08 fold enrichment (6-mer frequency, TF over GST control) | 1.08 fold enrichment (6-mer frequency, TF over GST control) | 1.1 fold enrichment (6-mer frequency, TF over GST control)
